This is a sample that favours compounds with a hit; in the whole collection about 14% have one here.
LmPK inhibitor = blocks Leishmania mexicana pyruvate kinase activity | Q27686 | purified LmPK, Kinase-Glo ATP luminescence, 1 h | Potency, µM (titrated, usually from 57.5 µM), without a hit: at the top dose activity change, negative = inhibition, most hits filed as inhibitors | actives 0.37% (n = 290,000) | AID 1721; further: potency means the concentration at half of the fitted maximal effect; on the % scale 0 is the no-effect control and ±100 the full control effect
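Pyruvate kinase activity monitored as ATP production (luciferase luminescence). Conditions: 0.1 nM enzyme, 0.5 mM PEP, 0.1 mM ADP, 1 h, RT; normalized against uninhibited and no-enzyme wells.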
NS1 inh = influenza NS1 inhibition; Potency, µM (highest dose often 46.1 µM), inactives show at the top dose activity, positive = more growth; actives 0.4% (n = 270,000); calls by dose curve; further: potency means the concentration at half of the fitted maximal effect; actives are rising curves; nearly all actives have a fitted effect of over 50% in size
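Recovery from NS1-induced slow growth read by OD600 in budding yeast switched to galactose assay medium (pH 6.0, -URA) at 1:100 dilution. Compound 23 nl per well; the matching strain lacking NS1 serves as control.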
Giardia FBPA inh = Giardia lamblia aldolase inhibition. AID 2451. actives 0.71% (n = 290,000). purified Giardia FBPA. Potency, µM (titrated, usually from 59.6 µM), inactives show at the highest dose activity, negative = inhibition, most hits filed as inhibitors; further: potency means the concentration at half of the fitted maximal effect; on the % scale 0 is the no-effect control and ±100 the full control effect; nearly all actives have a fitted effect of over 55% in size
Target sequence (A8B2U2 whole entry, looked up): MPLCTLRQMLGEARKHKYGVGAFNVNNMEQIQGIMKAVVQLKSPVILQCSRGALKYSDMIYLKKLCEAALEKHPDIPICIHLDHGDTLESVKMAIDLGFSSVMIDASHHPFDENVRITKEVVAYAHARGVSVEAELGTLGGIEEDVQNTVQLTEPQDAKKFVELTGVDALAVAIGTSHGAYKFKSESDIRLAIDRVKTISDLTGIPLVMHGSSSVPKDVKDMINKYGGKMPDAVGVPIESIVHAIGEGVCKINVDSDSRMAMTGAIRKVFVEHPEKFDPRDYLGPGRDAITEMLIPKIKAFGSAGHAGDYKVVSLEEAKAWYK
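Giardia FBPA (40 nM reagent) was preincubated 10 min at RT with compound (up to 57.5 uM final), then substrate plus GAPDH/TPI/NAD/arsenate coupling system with diaphorase/resazurin was added; resorufin fluorescence (525/598 nm) was read after 20 min.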
Shiga toxin inh = Shiga toxin inhibition | Vero cells, Shiga toxin protein synthesis inhibition reporter | inhibition, % at 38.7 µM | actives 9.2% (n = 290,000) | AID 2315; in the data active means inhibition mostly above about 28%, no sharp cut-off; inactive means mostly below about 43%; further: 0% is about no effect
Cycloheximide cs = counter-screen hit for Shiga toxin inhibitors, cycloheximide; actives 12% (n = 300,000); AID 2314; cell reporter, cycloheximide protein synthesis inhibition counterscreen; max response, %; in the data active means max response mostly above about 13%, no sharp cut-off; inactive means mostly below about 14%; further: read at 38.3 µM for the half of the compounds with a filed dose; 0% is about no effect
The depositor's hits bear a star; ? = inconclusive; / = no result shown; + = active, no number; [ ] = dose if it differs, or a comment. Unless noted, the call rests on the fitted dose curve; in most records, active means well fitted curve in the direction sought with a large enough effect; inconclusive means small, poorly fitted or top-dose-only effect, or another doubt; inactive means no such curve, though single readings can be large; an effect the other way counts as inactive or inconclusive.

SMILES	LmPK inhibitor	NS1 inh	Giardia FBPA inh	Shiga toxin inh	Cycloheximide cs
O=C(Nc1ccccc1N1CCOCC1)c1cccc2c(Br)cccc12	-6%	8%	5%	8	9
CC(C)CN1CCC(=O)N(CCSc2ccccc2)CC1	-6%	10%	7%	37*	39*
CCOc1ccc(NC(=O)COC(=O)c2ccc3c(c2)C(=O)N(CCc2ccccc2)C3=O)cc1	-3%	-5%	-4%	66*	19*
N#Cc1ccsc1NC(=O)CSc1nnc(-c2ccccc2)o1	-3%	7%	?	87*	31*
CCOc1ccc(Nc2nc(-c3sc(N)nc3C)cs2)cc1	-1%	16%	-25%	14	14*
Cc1nc(N2CCN(C(=O)c3cnccn3)CC2)c2c3c(sc2n1)CC(C(C)(C)C)CC3 (configuration not stated)	-2%	4%	3%	18	-1
CC1(C)CC(=O)C(C=NCc2ccc3c(c2)OCO3)=C(O)C1	1%	1%	0%	-4	+
COc1ccc(N2CCN(C(=O)CNC(=O)Cn3cnc4sc(C)c(C)c4c3=O)CC2)cc1	-3%	-2%	3%	-4	-2
COc1ccc(C(=O)NNC(=O)Cc2nc3nc(C)cc(C)n3n2)cc1	6%	?	/	2	6
CCOC(=O)COc1cnc2ccccc2n1	-4%	5%	1%	13	2
O=C(CSc1nc2ccccc2c(=O)n1NC(=O)c1ccccc1)c1ccccc1	-10%	25%	11%	74*	41*
O=C(NCCc1ccc2c(c1)OCCO2)c1ccccn1	-5%	-10%	4%	78*	42*
CC(=O)N(\C=C/C=C/C=C1\Sc2ccccc2C1=O)c1ccccc1	14%	/	-26%	115*	59*
c1ccc(OCc2nc(-c3ccncc3)no2)cc1	-1%	0%	7%	110*	50*
ClCC[N+]12CC[N+](CCCl)(CC1)C2 (tested in a mixture with another compound)	/	8%	/	/	/
CCN(CC)CC(O)Cn1c(C)c(-c2ccccc2)c2cc([N+](=O)[O-])ccc21 (configuration not stated)	-10%	-3%	-4%	-8	-6
NC(=S)N/N=C/c1ccc(/C=N/NC(N)=S)cc1	4%	7%	1%	1	-2
COC(=O)c1ccc(COC(=O)c2ccccc2OC)cc1	-5%	-30%	3%	97*	67*
O=C(c1ccc(F)cc1)N1CCC(c2ccccc2)C1 (configuration not stated)	0%	-4%	3%	68*	41*
Cc1cc(C)c2nc(NC(=O)c3ccc([N+](=O)[O-])o3)sc2c1	11%	-8%	-13%	/	-2
COc1ccc(N2CCN(c3ncccc3C#N)CC2)cc1	-2%	-2%	2%	-1	11*
COc1ccc(-c2ccc3ccccc3n2)cc1	?	-6%	-5%	71*	41*
Cc1ccc2nc(-c3ccc(NC(=O)COC(=O)c4ccc(=O)[nH]c4)cc3)sc2c1	-3%	69%	-6%	61*	65*
CCCC(=O)Nc1ccc2oc(-c3cccnc3)nc2c1	2%	-7%	0%	54*	25*
Cc1ccc(N2C(=O)Nc3ccccc3S2(=O)=O)cc1Cl	1%	1%	12%	-9	14
SMILES	LmPK inhibitor	NS1 inh	Giardia FBPA inh	Shiga toxin inh	Cycloheximide cs
Cc1[nH]nc(Sc2ccccn2)c1[N+](=O)[O-]	1%	5%	-6%	44*	15
COc1ccccc1CC(=O)O/N=C(\N)c1cccc([N+](=O)[O-])c1	2%	-4%	5%	28	1
Cc1ccc(S(=O)(=O)C2CS(=O)(=O)CC2O)cc1 (configuration not stated)	4%	6%	-6%	12	-6
CCCn1c(NC(=O)c2ccc(C)cc2)nc2ccccc21	0%	-18%	20%	42*	17*
CCC(C)(C)C1CCC2(CC1)NC(=S)N(c1ccccc1)N2 (configuration not stated)	2%	-3%	1%	98*	35*
CCC(C)N1C(=O)S/C(=C/c2ccc(N3CCOCC3)cc2C)C1=O (configuration not stated)	7%	19%	1%	87*	56*
O=C(CSc1ccc(Cl)cc1)Nc1cc(-c2nc3ncccc3o2)ccc1Cl	-2%	1%	6%	13	3
O=C(c1cccc(F)c1)N1CCC2(CC1)CN(c1ccc(-c3ccccc3)cc1)C2	/	/	1%	/	/
CC(OC(=O)CC1Sc2ccccc2NC1=O)C(=O)NC1CCCC1 (configuration not stated)	-2%	13%	4%	-11	-4
O=C(N/N=C\c1cc2c(cc1Cl)OCO2)c1cccs1	-1%	-4%	/	69*	26*
Cc1cc(C)n2c(Nc3ccc4c(c3)OCCO4)c(-c3ccccc3)nc2n1	0%	-7%	-17%	52*	46*
Cc1ccccc1-c1nc(CS(=O)(=O)CC(=O)N2CCCCC2)c(C)o1	2%	5%	0%	-4	6
COc1ccc2c(c1)c1c(C)c3cnccc3c(C)c1n2CCCN	/	0%	/	/	/
OCC1(Cc2cccc(Cl)c2)CCCN(Cc2cnn(-c3ccccc3)c2)C1 (configuration not stated)	0%	3%	1%	-14	-3
COc1ccc(NC2=NC(=S)N(c3ccccc3C)C23CCCCC3)cc1	-1%	13%	-12%	-3	-3
O=C(CSc1cccc[n+]1[O-])c1cc2ccccc2o1	21%	-198%	?	140*	131*
C/C(CCN1CCCc2nc(C)c(C)cc21)=N\O[C@@H](C)CN1CCCCc2nc(C)c(C)cc21	/	/	3%[12.9 µM]	/	/
O=C(O)c1cccc(NC2=Nc3cccc4cccc2c34)c1	-3%	-3%	-17%	38*	6.7*
CCOC(=O)Oc1ccc(/C=C2\N=C(C)OC2=O)cc1	1%	7%	4%	-1	-1
Nc1nc2c([nH]c(=O)n2C2OC(CO)C(O)C2O)c(=O)[nH]1 (configuration not stated)	/	/	0%	/	/
C/C(=N/NC(=O)CNC(=O)Cc1ccccc1)c1ccco1	0%	9%	5%	-7	-3
Nc1nc(-c2ccc(Oc3ccccc3)cc2)cs1	0%	-116%	6%	53*	39*
O=C(O)c1ccccc1-c1c2cc(Br)c(=O)c(Br)c-2oc2c(Br)c(O)c(Br)cc12	/	/	?	24	1
COc1ccc(OCc2cc(C(=O)NC(C)Cc3cnccn3)no2)c(Cl)c1 (configuration not stated)	-6%	5%	0%	72*	31*
C[C@@H]1/C=C\CC(=O)OC[C@H]2O[C@@H](C=C[C@@H]2O)[C@H](C)/C=C\CC(=O)OC1	/	/	-1%[12.9 µM]	/	/
SMILES	LmPK inhibitor	NS1 inh	Giardia FBPA inh	Shiga toxin inh	Cycloheximide cs
O=C(Nc1cccn(Cc2c(Cl)cccc2Cl)c1=O)c1c(Cl)cccc1Cl	6%	-14%	-18%	-20	-4
COC(=O)c1ccc(NC(=O)Nc2ccc3c(c2)nc(C)n3C)cc1	5%	-1%	0%	68*	15*
COc1cccc(/C=N/NC(=O)CSc2nnc(C)n2-c2ccccc2)c1O	-4%	-1%	16%	14	-1
N#CCSc1nnc(-c2c[nH]c3ccccc23)o1	-7%	16%	/	-12	-3
CC(C)(C)NC(=S)NNC(=O)c1cccc(Br)c1	2%	/	2%	74*	40*
COc1ccc(C(CC(=O)c2ccc(C)cc2)C(C#N)C#N)cc1OC (configuration not stated)	3%	-12%	-12%	66*	29*
O=C(Nn1c(SCc2ccccc2F)nc2ccsc2c1=O)c1ccccc1	2%	23%	4%	-7	14
CCC(=O)Nc1cc(C)c(NC(=O)CCc2ccccc2)cn1	2%	7%	-5%[12.9 µM]	-1	-2

High-throughput results (PubChem BioAssay)
